# Rows were chosen to be rich in hits. Some 1.4% of all compounds tested hit in one or more screens of this group.
# Vaccinia mCherry: vaccinia inhibition (mCherry reporter) | Vaccinia virus mCherry reporter infection, fluorescence | Potency, µM (series often up to 36.5 µM), hits mostly inhibitors | AID 720579 | 310,000 tested, 0.63% active; calls by dose curve; tested in A549 cells; note: nearly all actives have a fitted effect of over 35% in size
# SARS PLpro yeast: SARS-CoV PLP inhibition in yeast; S. cerevisiae expressing SARS-CoV PLpro, growth rescue; Potency, µM (series often up to 32.9 µM), usual class: activators; 330,000 tested, 0.19% active; AID 485353; calls by dose curve; note: nearly all actives have a fitted effect of over 55% in size
# AmpC inh detg: blocks E. coli AmpC beta-lactamase in detergent assay; P00811; Potency, µM (doses to about 114 µM), usual class: inhibitors; AmpC hydrolysis of nitrocefin, absorbance 480 nm, 0.01% Triton; AID 485294; 370,000 tested, 0.041% active; note: nearly all actives have a fitted effect of over 25% in size
# Target sequence (P00811 whole entry, looked up): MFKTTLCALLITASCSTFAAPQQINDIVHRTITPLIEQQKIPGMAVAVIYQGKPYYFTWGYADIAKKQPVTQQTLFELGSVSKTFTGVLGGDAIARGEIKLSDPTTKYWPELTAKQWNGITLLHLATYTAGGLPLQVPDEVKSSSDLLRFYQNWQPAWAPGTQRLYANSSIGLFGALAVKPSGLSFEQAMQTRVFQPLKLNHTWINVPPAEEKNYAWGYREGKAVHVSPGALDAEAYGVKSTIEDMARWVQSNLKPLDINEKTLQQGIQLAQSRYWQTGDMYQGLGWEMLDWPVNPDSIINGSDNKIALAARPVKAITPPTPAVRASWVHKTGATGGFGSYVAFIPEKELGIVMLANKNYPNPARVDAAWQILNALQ
#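 20 mM phosphate pH 7.0 + 0.01% (detergent screen) or 0.0001% Triton X-100; 5.3 nM AmpC reagent; cpd preinc 15 min RT; nitrocefin (800 uM stock) to start; A480 q20 s × 4 min; Activity was normalised to no-enzyme and no-compound control wells.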
# AMA1-RON2 inh: disrupts binding of P. falciparum AMA1 to RON2; AlphaScreen AMA1-biotinylated RON2 peptide binding; AID 720542; Potency, µM (top dose mostly 58.2 µM), hits mostly inhibitors; 360,000 tested, 0.2% active; note: nearly all actives have a fitted effect of over 45% in size
#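 AMA1 (3D7) with his tag at 25 nM final met compounds first, then biotinylated RON2 peptide at 25 nM; detection used donor plus acceptor beads, 10 µg/mL apiece, read by AlphaScreen after 30 min at room temperature.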
# AmpC inh no detg: AmpC beta-lactamase inhibition without detergent; AID 485341; AmpC nitrocefin hydrolysis, absorbance 480 nm, 0.0001% Triton; Potency, µM (titrated, usually from 57.1 µM), most hits filed as inhibitors; 330,000 tested, 0.52% active; note: nearly all actives have a fitted effect of over 20% in size
#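 20 mM phosphate pH 7.0 + 0.01% (detergent screen) or 0.0001% Triton X-100; 5.3 nM AmpC reagent; cpd preinc 15 min RT; nitrocefin (800 uM stock) to start; A480 q20 s × 4 min; Activity was normalised to no-enzyme and no-compound control wells.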
# VACV Venus inh: vaccinia inhibition (Venus reporter); Vaccinia virus Venus reporter expression, fluorescence; Potency, µM (titrated, usually from 36.5 µM), usual class: inhibitors; 330,000 tested, 0.46% active; AID 720580; calls by dose curve; tested in A549 cells; note: nearly all actives have a fitted effect of over 30% in size
# A number is an active result; i = inactive; ? = inconclusive; nt = no result shown; [ ] = remark or other dose. Unless noted, calls come from the whole dose curve; as a rule, active = well fitted curve in the direction sought with a large enough effect; inconclusive = small, poorly fitted or top-dose-only effect, or another doubt; inactive = no such curve, though single readings can be large; an effect the other way counts as inactive or inconclusive.
SMILES,Vaccinia mCherry,SARS PLpro yeast,AmpC inh detg,AMA1-RON2 inh,AmpC inh no detg,VACV Venus inh
O=C(CNC1=NCCS1)c1c[nH]c2ccccc12,i,nt,nt,nt,nt,i
Cn1c(=O)[nH]c(NC2CCCCC2)c([N+](=O)[O-])c1=O,i,i,i,i,i,i
COc1cc(C2CC(=O)Oc3c(C(CCN4CCOCC4)c4ccc(N(C)C)cc4)c(OC)cc(OC)c32)cc(OC)c1OC (stereo not drawn),i,i,i,?,i,i
Nn1cnnc1N/N=C/c1cc(Br)cc(Br)c1O,8.9µM,i,?,i,i,?
C[C@]12CCC3C(CCC4=CC(O)CC[C@@]43/C=N/O)C1(O)CCC2C1=CC(=O)OC1 (stereo partly drawn),?,i,i,i,i,0.316µM
CCn1c(C)c(C2=CCN(S(=O)(=O)c3ccccc3)CC2)c2ccccc21,i,i,i,i,18µM,i
O=C(c1ccccc1)C(CCC(CN1CCOCC1)C(=O)c1ccccc1)CN1CCOCC1 (stereo not drawn),nt,i,i,i,i,7.9µM
O=C(CC(c1cccs1)N1Cc2ccccc2C1=O)Nc1ccc(Cl)cc1 (stereo not drawn),i,nt,i,nt,nt,i
O=c1[nH]c(NC2CCCCC2)c([N+](=O)[O-])c(=O)[nH]1,i,i,89µM,i,i,i
CCOC(=O)C1CCN(C2=C(NS(=O)(=O)c3ccc(Br)cc3)C(=O)c3ccccc3C2=O)CC1,nt,i,i,12.6µM,i,nt
NS(=O)(=O)c1cccc(NC(=O)CSc2nc3ccc(Cl)cc3[nH]2)c1,i,i,?,i,18µM,i
Oc1cccc(C(Nc2ccccn2)c2ccc3cccnc3c2O)c1Cl (stereo not drawn),?,nt,i,nt,nt,?
CCN(CC(=O)Nc1cc(Cl)ccc1C)C(=O)C1CCN(c2ncnc3sc(C)c(C)c23)CC1,11µM,nt,nt,i,nt,?
CN1CCN(c2cc(N3CCCC3)c([N+](=O)[O-])cc2F)CC1,i,i,i,i,i,i
O=C(COC(=O)c1cc([N+](=O)[O-])ccc1N1CCOCC1)Nc1ccc(Cl)cn1,?,i,i,i,i,28µM
COc1ccc2[nH]c(C)c(CCNC(=S)Nc3cc(C)ccc3C)c2c1,i,i,?,i,i,i
O=C(c1cc(-c2ccc(Br)cc2)nc2ccccc12)N1CCN(c2ccccc2O)CC1,14.1µM,i,i,i,i,?
Cc1nc(C)c(CC(=O)N2CCOc3ccc(CN4CCN(c5ccccn5)CC4)cc3C2)s1,?,nt,nt,nt,nt,i
CC(Oc1ccccc1)C(=O)NC1C(=O)N2C1SC(C)(C)C2C(=O)O (stereo not drawn),i,i,35µM,i,?,i
OC1(c2cccnc2)CCN(Cc2ccc3c(c2)CN(Cc2cc(F)ccc2F)CCO3)CC1,i,nt,nt,nt,nt,i
COc1ccc(S(=O)(=O)NCc2nc(N3CCCC3)c3cccc(C)c3n2)cc1OC,i,nt,nt,nt,nt,i
Cc1ccccc1C1(CC(=O)N2CC3CC4CC(C3)CC2C4)CC(=O)N(Cc2cccnc2)C1=O (stereo not drawn),i,nt,nt,nt,nt,i
O=[N+]([O-])c1ccccc1/C=C1\C=Cc2ccccc21,i,nt,nt,nt,nt,i
O=C(Nc1ccncc1)C1CCCN(S(=O)(=O)c2cccc3cccnc23)C1 (stereo not drawn),nt,i,?,i,45µM,nt
CCC(CC)N=C1NS(=O)(=O)c2cc([N+](=O)[O-])ccc21,13µM,i,i,i,i,?
SMILES,Vaccinia mCherry,SARS PLpro yeast,AmpC inh detg,AMA1-RON2 inh,AmpC inh no detg,VACV Venus inh
CC(C)=CCc1c2c(c3occ(-c4ccc(O)c(O)c4)c(=O)c3c1O)C=CC(C)(C)O2,10µM,nt,nt,i,nt,11.2µM
CCc1cccc(CC)c1NC(=S)NCCc1c(C)[nH]c2ccc(C)cc12,10µM,?,i,i,i,16µM
Clc1ccc(/C=N/NC(=Nc2ccccc2)c2ccccn2)c(Cl)c1,i,i,i,i,i,i
Cc1cccc(CNC(=O)c2c3n(c(C)cc2=O)-c2ccccc2SC(c2sccc2C)C3)n1 (stereo not drawn),i,nt,nt,nt,nt,i
COc1cc(N/N=C/c2ccc(N(C)C)cc2)ncn1,i,i,i,i,i,i
O=C(CCS(=O)(=O)c1ccc(F)cc1)Nc1nc(-c2ccccn2)cs1,nt,i,i,i,i,nt
CC1CCN(S(=O)(=O)c2cnc(Cl)c(Br)c2)CC1,i,i,i,i,i,i
CS(=O)(=O)c1ncc(Cl)c(C(=O)Nc2ccc3ccccc3c2)n1,10µM,i,i,i,i,?
CC1CN(CC(=O)NCC2(N3CCOCC3)CCCC2)Cc2cc(Cl)ccc2O1 (stereo not drawn),i,nt,nt,nt,nt,i
CC(C)C[C@@H](CN1CCCC1CN1C(=S)NC[C@@H]1Cc1ccc(O)cc1)N1C[C@H](Cc2ccc(O)cc2)N(CC2CCCCC2)C1=S (stereo partly drawn),?,nt,nt,i,nt,10µM
COc1cccc(C(=O)Oc2ccc(/C=N/Nc3ccc(C(=O)O)cc3)cc2OC)c1,i,i,i,i,i,i
O=C(O)COc1ccccc1-c1nc(-c2ccccc2)c(-c2ccccc2)[nH]1,nt,i,i,i,3.16µM,nt
O=C(Nc1ccc(N2CCCCCC2)cc1)c1cccc(S(=O)(=O)N2CCOCC2)c1,i,i,i,?,i,i
C=CC(=O)Nc1cccc(Oc2ncnc3[nH]cc(-c4cnc5ccccc5c4)c23)c1,?,i,nt,i,i,11µM
COCCNC(=S)N/N=C(\C)c1ccc(OC(F)F)cc1,nt,i,i,i,i,nt
COc1cc(=O)n2c(c1C(=O)N(C)Cc1ccsc1)CCN(Cc1cnn(C)c1C)CC2,i,nt,nt,nt,nt,i
COc1ccc(-c2nc3ccc(NC(C)=O)cc3c(=O)n2Cc2cccc(Cl)c2)cc1COc1ccc(NC(C)=O)cc1,i,nt,nt,nt,nt,i
COc1ccc(/C=C2\N=C(C)OC2=O)cc1OC,nt,i,35µM,i,i,nt
OC1(c2ccc3c(c2)CN(Cc2ccco2)CCO3)CCN(c2ccccc2F)CC1,i,nt,nt,nt,nt,i
CC(=O)NC(NC(=S)Nc1ccc(N=Nc2ccccc2)cc1)C(Cl)(Cl)Cl (stereo not drawn),13µM,i,i,i,i,14µM
Cn1c(O)c(/C=N/NC(=O)c2cc3ccccc3cc2O)c2ccccc21,7.94µM,i,i,i,i,?
COC(=O)c1cn([C@@H]2C[C@@H](C(=O)Nc3cccc(SC)c3)N(C3CCCCCC3)C2)nn1,i,nt,nt,nt,nt,i
O=C(CSc1nc2ccsc2c(=O)n1Cc1ccccc1F)NCc1ccccc1Cl,i,nt,i,nt,nt,i
OCCN1CCN(Cc2ccc3c(c2)CN(Cc2cnc(-c4ccccc4)s2)CCO3)CC1,i,nt,nt,nt,nt,i
COc1cc(C(=O)Nc2ccc(OCc3cc(=O)n4cccc(C)c4n3)cc2)cc(OC)c1OC,8.9µM,nt,i,nt,nt,?
CCSc1nc2ccccc2n1C(=O)/C=C/c1ccc(OC)c(OC)c1,28µM,i,i,i,i,?
